Laboratory results as given in PMC10954555.

Experiments:
[1] = target: Large ribosomal subunit protein uL1 (UniProt P62906); assay: cross-linking mass spectrometry; other
[2] = target: 60S ribosome subunit biogenesis protein NIP7 homolog (UniProt Q9Y221); assay: cross-link between two proteins; cross-linking mass spectrometry; other
[3] = target: Heat shock cognate 71 kDa protein (UniProt P11142); assay: other; cross-linking mass spectrometry; other
[4] = target: Stress-70 protein, mitochondrial (UniProt P38646); assay: cross-link between two proteins; cross-linking mass spectrometry; other
THO complex subunit 2 = THO complex subunit 2 (UniProt Q8NI27); assay: other; cross-linking mass spectrometry; other
THO complex subunit 1 [5] = target: THO complex subunit 1 (UniProt Q96FV9); assay: cross-link between two proteins; cross-linking mass spectrometry; other
[6] = target: Transcription initiation factor TFIID subunit 5 (UniProt Q15542); assay: other; cross-linking mass spectrometry; other
[7] = target: Transcription initiation factor TFIID subunit 9 (UniProt Q16594); assay: other; cross-linking mass spectrometry; other
[8] = target: Transcription initiation factor TFIID subunit 9B (UniProt Q9HBM6); assay: other; cross-linking mass spectrometry; other
[9] = target: Transcription initiation factor TFIID subunit 12 (UniProt Q16514); assay: cross-link between two proteins; cross-linking mass spectrometry; other
ELAV-like protein 1 = ELAV-like protein 1 (UniProt Q15717); assay: other; affinity purification or IP with mass spectrometry; other
[10] = target: Heterogeneous nuclear ribonucleoprotein L (UniProt P14866); assay: cross-link between two proteins; affinity purification or IP with mass spectrometry; cross-linking mass spectrometry; other
[11] = target: DNA topoisomerase 3-alpha (UniProt Q13472); assay: cross-link between two proteins; cross-linking mass spectrometry; other
[12] = target: RecQ-mediated genome instability protein 1 (UniProt Q9H9A7); assay: as above
[13] = target: Heterogeneous nuclear ribonucleoprotein A0 (UniProt Q13151); assay: as above
[14] = target: Paired amphipathic helix protein Sin3a (UniProt Q96ST3); assay: as above
Pinin = Pinin (UniProt Q9H307); assay: as above
[15] = target: Polyhomeotic-like protein 2 (UniProt Q8IXK0); assay: as above
[16] = target: Pre-mRNA-processing factor 19 (UniProt Q9UMS4); assay: as above
[17] = target: SAGA-associated factor 29 (UniProt Q96ES7); assay: as above
[18] = target: Sin3 histone deacetylase corepressor complex component SDS3 (UniProt Q9H7L9); assay: as above
[19] = target: Splicing factor 3A subunit 1 (UniProt Q15459); assay: as above
[20] = target: Transcription factor JunD (UniProt P17535); assay: as above
[21] = target: Transcription initiation factor TFIID subunit 3 (UniProt Q5VWG9); assay: as above
[22] = target: Transcription initiation factor TFIID subunit 9 (UniProt Q16594); assay: as above
[23] = target: Transcription initiation factor TFIID subunit 9B (UniProt Q9HBM6); assay: as above
[24] = target: Apoptotic chromatin condensation inducer in the nucleus (UniProt Q9UKV3); assay: cross-linking mass spectrometry; other
Protein lin-54 homolog [25] = target: Protein lin-54 homolog (UniProt Q6MZP7); assay: cross-linking mass spectrometry; other
Protein lin-9 homolog = Protein lin-9 homolog (UniProt Q5TKA1); assay: cross-linking mass spectrometry; other
THO complex subunit 1 [26] = target: THO complex subunit 1 (UniProt Q96FV9); assay: cross-linking mass spectrometry; other
[27] = target: ATP-dependent chromatin remodeler CHD4 (UniProt Q14839); assay: other; cross-linking mass spectrometry; other
[28] = target: Metastasis-associated protein MTA1 (UniProt Q13330); assay: other; cross-linking mass spectrometry; other
[29] = target: Transcriptional repressor p66-alpha (UniProt Q86YP4); assay: other; cross-linking mass spectrometry; other
DNA topoisomerase 2-beta = DNA topoisomerase 2-beta (UniProt Q02880); assay: other; cross-linking mass spectrometry; other
[30] = target: Heterogeneous nuclear ribonucleoprotein A/B (UniProt Q99729); assay: other; cross-linking mass spectrometry; other
[31] = target: Heterogeneous nuclear ribonucleoprotein Q (UniProt O60506); assay: other; cross-linking mass spectrometry; other
Histone H1.2 = Histone H1.2 (UniProt P16403); assay: other; cross-linking mass spectrometry; other
[32] = target: Mediator of RNA polymerase II transcription subunit 17 (UniProt Q9NVC6); assay: other; cross-linking mass spectrometry; other
[33] = target: Methyl-CpG-binding domain protein 2 (UniProt Q9UBB5); assay: other; cross-linking mass spectrometry; other
[34] = target: Methylcrotonoyl-CoA carboxylase beta chain, mitochondrial (UniProt Q9HCC0); assay: other; cross-linking mass spectrometry; other
[35] = target: Probable ATP-dependent RNA helicase DDX23 (UniProt Q9BUQ8); assay: other; cross-linking mass spectrometry; other
Protein lin-54 homolog [36] = target: Protein lin-54 homolog (UniProt Q6MZP7); assay: other; cross-linking mass spectrometry; other
RNA-binding protein EWS = RNA-binding protein EWS (UniProt Q01844); assay: other; cross-linking mass spectrometry; other
[37] = target: Scaffold attachment factor B1 (UniProt Q15424); assay: other; cross-linking mass spectrometry; other
[38] = target: Serine/arginine-rich splicing factor 1 (UniProt Q07955); assay: other; cross-linking mass spectrometry; other
Spindlin-1 = Spindlin-1 (UniProt Q9Y657); assay: other; cross-linking mass spectrometry; other
THO complex subunit 7 = THO complex subunit 7 (UniProt Q6I9Y2); assay: other; cross-linking mass spectrometry; other
[39] = target: Torsin-1A-interacting protein 1 (UniProt Q5JTV8); assay: other; cross-linking mass spectrometry; other
[40] = target: Transcription initiation factor TFIID subunit 12 (UniProt Q16514); assay: other; cross-linking mass spectrometry; other
[41] = target: Trifunctional enzyme subunit beta, mitochondrial (UniProt P55084); assay: other; co-fractionation; cross-linking mass spectrometry; other

Transcription initiation factor TFIID subunit 9B, sequence (Q9HBM6 whole entry): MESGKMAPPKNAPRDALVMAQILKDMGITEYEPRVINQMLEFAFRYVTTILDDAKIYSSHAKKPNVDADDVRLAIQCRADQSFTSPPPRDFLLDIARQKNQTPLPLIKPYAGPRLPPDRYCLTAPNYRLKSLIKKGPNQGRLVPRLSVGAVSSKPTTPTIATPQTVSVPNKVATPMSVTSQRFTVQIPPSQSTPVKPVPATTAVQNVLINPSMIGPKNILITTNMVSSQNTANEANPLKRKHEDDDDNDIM
Transcription initiation factor TFIID subunit 10, Q12962, sequence (Q12962 whole entry): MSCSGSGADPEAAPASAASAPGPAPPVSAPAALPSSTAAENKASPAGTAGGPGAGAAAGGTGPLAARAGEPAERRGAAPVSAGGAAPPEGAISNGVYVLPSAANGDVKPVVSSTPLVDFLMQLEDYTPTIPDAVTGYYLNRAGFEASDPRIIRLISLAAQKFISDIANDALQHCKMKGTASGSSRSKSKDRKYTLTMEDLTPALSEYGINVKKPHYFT
Transcription initiation factor TFIID subunit 9, sequence (Q16594 whole entry): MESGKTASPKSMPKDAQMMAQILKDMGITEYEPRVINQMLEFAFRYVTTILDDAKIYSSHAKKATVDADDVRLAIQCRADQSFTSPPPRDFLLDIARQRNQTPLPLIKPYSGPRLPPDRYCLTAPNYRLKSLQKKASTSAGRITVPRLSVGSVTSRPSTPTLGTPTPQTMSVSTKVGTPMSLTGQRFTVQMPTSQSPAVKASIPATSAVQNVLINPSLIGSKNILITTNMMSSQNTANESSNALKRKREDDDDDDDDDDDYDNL
Transcription initiation factor TFIID subunit 12, sequence (Q16514 whole entry): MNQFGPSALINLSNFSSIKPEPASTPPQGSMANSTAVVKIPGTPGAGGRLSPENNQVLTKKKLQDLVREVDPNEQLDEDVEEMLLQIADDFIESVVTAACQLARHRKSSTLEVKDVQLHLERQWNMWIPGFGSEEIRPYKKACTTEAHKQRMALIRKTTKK
Heterogeneous nuclear ribonucleoprotein A0, sequence (Q13151 whole entry): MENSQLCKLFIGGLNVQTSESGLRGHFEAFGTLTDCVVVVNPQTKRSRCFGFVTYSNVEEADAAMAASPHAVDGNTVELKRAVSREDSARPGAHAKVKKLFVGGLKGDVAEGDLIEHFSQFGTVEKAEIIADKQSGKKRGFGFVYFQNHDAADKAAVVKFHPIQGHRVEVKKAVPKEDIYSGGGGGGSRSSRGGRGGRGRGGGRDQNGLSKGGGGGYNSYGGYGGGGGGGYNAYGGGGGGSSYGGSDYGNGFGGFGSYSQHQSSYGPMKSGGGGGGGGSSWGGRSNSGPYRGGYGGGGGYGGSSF
Protein lin-54 homolog, sequence (Q6MZP7 whole entry): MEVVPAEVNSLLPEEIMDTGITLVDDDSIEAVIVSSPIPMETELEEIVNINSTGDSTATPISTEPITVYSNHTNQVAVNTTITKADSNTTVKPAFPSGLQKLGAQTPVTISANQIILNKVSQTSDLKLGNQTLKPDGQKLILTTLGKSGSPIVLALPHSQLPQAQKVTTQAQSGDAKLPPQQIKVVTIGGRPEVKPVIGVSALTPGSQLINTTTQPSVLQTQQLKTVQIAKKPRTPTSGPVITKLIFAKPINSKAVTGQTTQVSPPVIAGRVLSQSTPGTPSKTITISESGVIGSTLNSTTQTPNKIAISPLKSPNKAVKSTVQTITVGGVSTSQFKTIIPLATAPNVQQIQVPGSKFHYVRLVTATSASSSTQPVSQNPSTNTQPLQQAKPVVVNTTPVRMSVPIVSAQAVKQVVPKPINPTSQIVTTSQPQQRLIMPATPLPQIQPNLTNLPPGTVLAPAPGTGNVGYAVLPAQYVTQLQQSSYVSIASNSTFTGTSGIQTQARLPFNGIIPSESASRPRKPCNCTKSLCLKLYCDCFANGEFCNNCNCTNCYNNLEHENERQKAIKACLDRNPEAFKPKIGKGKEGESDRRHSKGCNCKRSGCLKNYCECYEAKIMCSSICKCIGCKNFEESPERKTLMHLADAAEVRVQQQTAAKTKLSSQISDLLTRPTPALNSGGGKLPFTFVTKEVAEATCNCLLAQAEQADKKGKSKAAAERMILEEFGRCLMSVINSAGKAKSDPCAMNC
Sin3 histone deacetylase corepressor complex component SDS3, sequence (Q9H7L9 whole entry, one chain of several): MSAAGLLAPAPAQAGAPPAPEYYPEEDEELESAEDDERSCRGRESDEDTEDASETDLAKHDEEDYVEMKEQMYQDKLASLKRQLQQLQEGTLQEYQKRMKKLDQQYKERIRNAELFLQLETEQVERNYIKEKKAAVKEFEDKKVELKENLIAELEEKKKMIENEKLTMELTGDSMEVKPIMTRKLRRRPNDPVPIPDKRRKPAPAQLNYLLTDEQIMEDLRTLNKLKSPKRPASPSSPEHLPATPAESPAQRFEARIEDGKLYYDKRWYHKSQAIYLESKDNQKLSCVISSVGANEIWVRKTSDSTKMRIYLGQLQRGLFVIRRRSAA
Transcriptional repressor p66-alpha, sequence (Q86YP4 whole entry): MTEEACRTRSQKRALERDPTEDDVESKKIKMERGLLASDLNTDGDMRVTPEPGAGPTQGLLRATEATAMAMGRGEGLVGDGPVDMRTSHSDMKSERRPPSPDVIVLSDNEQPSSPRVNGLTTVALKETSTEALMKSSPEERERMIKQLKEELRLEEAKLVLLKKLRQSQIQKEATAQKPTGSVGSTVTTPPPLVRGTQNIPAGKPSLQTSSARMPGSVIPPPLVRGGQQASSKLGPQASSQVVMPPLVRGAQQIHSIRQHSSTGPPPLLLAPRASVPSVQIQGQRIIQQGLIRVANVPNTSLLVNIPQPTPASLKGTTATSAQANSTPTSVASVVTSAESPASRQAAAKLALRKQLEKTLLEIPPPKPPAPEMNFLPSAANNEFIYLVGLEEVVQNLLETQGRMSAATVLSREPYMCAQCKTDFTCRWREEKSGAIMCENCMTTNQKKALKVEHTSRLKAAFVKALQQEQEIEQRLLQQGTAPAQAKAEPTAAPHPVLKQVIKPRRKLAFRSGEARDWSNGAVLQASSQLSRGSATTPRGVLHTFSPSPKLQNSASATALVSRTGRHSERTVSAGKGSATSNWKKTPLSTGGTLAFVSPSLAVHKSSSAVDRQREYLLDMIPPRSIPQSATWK
Endoplasmic reticulum chaperone BiP, P11021, sequence (P11021 whole entry): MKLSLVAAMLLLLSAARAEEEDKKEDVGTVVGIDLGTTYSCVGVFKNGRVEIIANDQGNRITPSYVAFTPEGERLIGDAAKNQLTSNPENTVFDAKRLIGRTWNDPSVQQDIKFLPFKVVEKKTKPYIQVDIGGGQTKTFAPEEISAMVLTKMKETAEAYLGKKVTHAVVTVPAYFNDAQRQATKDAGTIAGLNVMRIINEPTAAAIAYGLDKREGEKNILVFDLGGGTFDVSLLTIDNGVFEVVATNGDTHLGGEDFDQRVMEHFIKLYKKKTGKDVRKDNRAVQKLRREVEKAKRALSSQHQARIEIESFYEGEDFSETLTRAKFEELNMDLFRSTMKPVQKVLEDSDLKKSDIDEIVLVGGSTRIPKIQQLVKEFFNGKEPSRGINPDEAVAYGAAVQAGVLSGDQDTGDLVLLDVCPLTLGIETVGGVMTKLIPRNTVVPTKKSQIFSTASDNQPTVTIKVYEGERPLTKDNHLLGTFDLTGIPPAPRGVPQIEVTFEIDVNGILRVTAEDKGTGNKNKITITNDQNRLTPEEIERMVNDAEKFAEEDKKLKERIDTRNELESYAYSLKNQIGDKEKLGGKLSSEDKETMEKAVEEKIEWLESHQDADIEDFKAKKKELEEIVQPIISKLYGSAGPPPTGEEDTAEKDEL
RecQ-mediated genome instability protein 1, sequence (Q9H9A7 whole entry): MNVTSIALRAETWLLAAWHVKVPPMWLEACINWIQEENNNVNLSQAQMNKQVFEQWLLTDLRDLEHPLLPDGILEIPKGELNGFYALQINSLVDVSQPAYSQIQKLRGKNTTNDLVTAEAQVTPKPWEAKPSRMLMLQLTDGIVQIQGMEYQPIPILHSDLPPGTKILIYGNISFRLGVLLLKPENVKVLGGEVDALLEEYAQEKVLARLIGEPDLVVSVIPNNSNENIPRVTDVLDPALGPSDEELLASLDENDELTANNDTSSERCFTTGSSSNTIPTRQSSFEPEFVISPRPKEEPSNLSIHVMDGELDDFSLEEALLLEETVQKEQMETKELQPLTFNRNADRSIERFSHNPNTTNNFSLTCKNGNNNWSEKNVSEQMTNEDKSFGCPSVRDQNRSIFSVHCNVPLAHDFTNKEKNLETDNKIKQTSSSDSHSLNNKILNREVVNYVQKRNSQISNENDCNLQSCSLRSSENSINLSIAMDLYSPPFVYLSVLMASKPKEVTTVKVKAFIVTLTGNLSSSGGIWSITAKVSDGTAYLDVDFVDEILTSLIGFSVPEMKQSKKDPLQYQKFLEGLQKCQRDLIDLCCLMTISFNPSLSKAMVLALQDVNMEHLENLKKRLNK
THO complex subunit 1, sequence (Q96FV9 whole entry, one chain of several): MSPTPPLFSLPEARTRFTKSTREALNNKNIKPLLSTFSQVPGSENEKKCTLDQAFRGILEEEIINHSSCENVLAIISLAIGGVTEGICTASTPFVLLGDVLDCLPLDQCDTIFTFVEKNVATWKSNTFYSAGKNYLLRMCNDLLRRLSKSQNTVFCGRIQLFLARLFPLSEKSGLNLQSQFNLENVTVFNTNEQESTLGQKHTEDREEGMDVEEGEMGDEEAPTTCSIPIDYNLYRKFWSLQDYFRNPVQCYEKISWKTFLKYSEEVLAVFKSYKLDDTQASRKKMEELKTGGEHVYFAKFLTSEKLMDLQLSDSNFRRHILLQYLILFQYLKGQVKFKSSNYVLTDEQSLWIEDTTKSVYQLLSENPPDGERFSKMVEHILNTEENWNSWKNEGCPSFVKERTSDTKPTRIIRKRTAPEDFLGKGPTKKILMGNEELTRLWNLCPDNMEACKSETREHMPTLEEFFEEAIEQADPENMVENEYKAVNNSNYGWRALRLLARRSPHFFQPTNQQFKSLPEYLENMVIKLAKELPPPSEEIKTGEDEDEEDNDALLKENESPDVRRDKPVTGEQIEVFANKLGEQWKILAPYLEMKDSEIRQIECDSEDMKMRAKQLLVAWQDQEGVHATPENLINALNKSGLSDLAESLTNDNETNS

28S rRNA (cytosine(4447)-C(5))-methyltransferase, P46087
listed as a hit [1]: yes | listed as a hit [2]: yes

Endoplasmic reticulum chaperone BiP, P11021
listed as a hit [3]: yes | listed as a hit [4]: yes

THO complex subunit 7, Q6I9Y2
listed as a hit (THO complex subunit 2): yes | listed as a hit (THO complex subunit 1 [5]): yes

Transcription initiation factor TFIID subunit 4, O00268
listed as a hit [6]: yes | listed as a hit [7]: yes | listed as a hit [8]: yes | listed as a hit [9]: yes

Heterogeneous nuclear ribonucleoproteins C1/C2, P07910
listed as a hit (ELAV-like protein 1): yes | listed as a hit [10]: yes

RecQ-like DNA helicase BLM, P54132
listed as a hit [11]: yes | listed as a hit [12]: yes

Heterogeneous nuclear ribonucleoproteins A2/B1, P22626
listed as a hit [13]: yes

Heterogeneous nuclear ribonucleoprotein A1, P09651
listed as a hit [13]: yes

Histone deacetylase complex subunit SAP30, O75446
listed as a hit [14]: yes

RNA-binding protein with serine-rich domain 1, Q15287
listed as a hit (Pinin): yes

E3 ubiquitin-protein ligase RING1, Q06587
listed as a hit [15]: yes

Pre-mRNA-splicing factor SPF27, O75934
listed as a hit [16]: yes

DNA topoisomerase 3-alpha, Q13472
listed as a hit [12]: yes

Transcriptional adapter 3, O75528
listed as a hit [17]: yes

Paired amphipathic helix protein Sin3a, Q96ST3
listed as a hit [18]: yes

Breast cancer metastasis-suppressor 1-like protein, Q5PSV4
listed as a hit [18]: yes

Splicing factor 3B subunit 2, Q13435
listed as a hit [19]: yes

Cyclic AMP-dependent transcription factor ATF-2, P15336
listed as a hit [20]: yes

Transcription initiation factor TFIID subunit 10, Q12962
listed as a hit [9]: yes | listed as a hit [21]: yes | listed as a hit [22]: yes

Transcription initiation factor TFIID subunit 12, Q16514
listed as a hit [22]: yes | listed as a hit [23]: yes

Histone deacetylase complex subunit SAP18, O00422
listed as a hit [24]: yes

Protein lin-52 homolog, Q52LA3
listed as a hit (Protein lin-54 homolog [25]): yes | listed as a hit (Protein lin-9 homolog): yes

THO complex subunit 2, Q8NI27
listed as a hit (THO complex subunit 1 [26]): yes

Metastasis-associated protein MTA2, O94776
listed as a hit [27]: yes | listed as a hit [28]: yes | listed as a hit [29]: yes

DNA topoisomerase 2-alpha, P11388
listed as a hit (DNA topoisomerase 2-beta): yes

Heterogeneous nuclear ribonucleoprotein U, Q00839
listed as a hit [30]: yes

Heterogeneous nuclear ribonucleoprotein R, O43390
listed as a hit [31]: yes

Histone H1.3, P16402
listed as a hit (Histone H1.2): yes

Mediator of RNA polymerase II transcription subunit 6, O75586
listed as a hit [32]: yes

Transcriptional repressor p66-beta, Q8WXI9
listed as a hit [33]: yes

Methylcrotonoyl-CoA carboxylase subunit alpha, mitochondrial, Q96RQ3
listed as a hit [34]: yes

CD2 antigen cytoplasmic tail-binding protein 2, O95400
listed as a hit [35]: yes

Protein lin-9 homolog, Q5TKA1
listed as a hit (Protein lin-54 homolog [36]): yes

RNA-binding protein FUS, P35637
listed as a hit (RNA-binding protein EWS): yes

Scaffold attachment factor B2, Q14151
listed as a hit [37]: yes

Serine/arginine-rich splicing factor 3, P84103
listed as a hit [38]: yes

Spindlin interactor and repressor of chromatin-binding protein, Q9BUA3
listed as a hit (Spindlin-1): yes

THO complex subunit 5, Q13769
listed as a hit (THO complex subunit 2): yes | listed as a hit (THO complex subunit 7): yes

Prelamin-A/C, P02545
listed as a hit [39]: yes

Transcription initiation factor TFIID subunit 5, Q15542
listed as a hit [40]: yes | listed as a hit [8]: yes

Transcription initiation factor TFIID subunit 6, P49848
listed as a hit [8]: yes

ATP-dependent chromatin remodeler CHD4, Q14839
listed as a hit [29]: yes

Trifunctional enzyme subunit alpha, mitochondrial, P40939
listed as a hit [41]: yes
